High-throughput results from PubChem.
HCMV inh: qHTS Assay for inhibitors of the human cytomegalovirus (HCMV) | 4.5% of 410,000 active | AID 1259415, 2018 | activity change, negative = inhibition, % at 57.5 µM | HFF cells, HCMV-luciferase reporter, 72 h; hits give low values; in the data active = activity change below about -60%; inconclusive = no clear call, values can overlap the other calls; inactive = above about -39%
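Steps: HFFs plated, 16 h 37C; compounds added; HCMV-luciferase added to MOI 1 PFU/cell; 72 h 37C; OneGlo reagent, 5 min room temperature; luminescence read, normalized to controls.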
LASV entry inh: qHTS for Inhibitors of binding or entry into cells for Lassa Virus | Lassa virus pseudotype entry inhibition, cell reporter | Potency, µM (doses to about 37.9 µM), for inactives: at the top dose activity change, negative = inhibition, usual class: inhibitors | 1.2% of 300,000 active; calls by dose curve; tested in HEK293 cells; also: potency is read from the fitted curve at half-maximal effect; nearly all actives have a fitted effect of over 50% in size
Giardia FBPA inh: qHTS Assay for Inhibitors of Fructose-1,6-bisphosphate Aldolase from Giardia Lamblia; 0.71% of 290,000 active; purified Giardia FBPA; Potency, µM (doses to about 59.6 µM), for inactives: top-dose activity, negative = inhibition, actives largely listed as inhibitors; A8B2U2; AID 2451, 2010; also: potency is read from the fitted curve at half-maximal effect; nearly all actives have a fitted effect of over 55% in size
Target sequence (A8B2U2 whole entry, looked up): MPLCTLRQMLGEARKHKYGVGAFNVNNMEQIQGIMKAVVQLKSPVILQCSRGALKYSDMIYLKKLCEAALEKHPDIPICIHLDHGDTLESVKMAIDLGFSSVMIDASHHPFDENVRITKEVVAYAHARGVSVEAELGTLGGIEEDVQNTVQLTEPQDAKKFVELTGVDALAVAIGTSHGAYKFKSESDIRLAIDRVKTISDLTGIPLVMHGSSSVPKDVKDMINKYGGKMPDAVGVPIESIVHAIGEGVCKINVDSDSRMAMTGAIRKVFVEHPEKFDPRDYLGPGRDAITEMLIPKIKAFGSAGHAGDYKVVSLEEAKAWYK
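Giardia FBPA (40 nM reagent) was preincubated 10 min at RT with compound (up to 57.5 uM final), then substrate plus GAPDH/TPI/NAD/arsenate coupling system with diaphorase/resazurin was added; resorufin fluorescence (525/598 nm) was read after 20 min.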
MARV entry inh: qHTS for inhibitors of binding or entry into cells for Marburg Virus | Marburg virus pseudotyped entry inhibition, cell reporter | Potency, µM (titrated, usually from 37.8 µM), without a hit: top-dose activity change, negative = inhibition, most hits filed as inhibitors | 1.8% of 300,000 active | AID 540276, 2011; calls by dose curve; tested in HEK293 cells; also: potency is read from the fitted curve at half-maximal effect
FMDV inh: High Throughput Screening for Foot and Mouth Disease Virus Antivirals | FMDV antiviral cell-based qHTS | Potency, µM (doses to about 57.9 µM), without a hit: at the highest dose activity change, negative = inhibition, hits mostly inhibitors | 1.2% of 410,000 active; calls by dose curve; tested in HEK293T cells; also: read-out not given here; potency is read from the fitted curve at half-maximal effect; nearly all actives have a fitted effect of over 45% in size
HCV inhibitor: qHTS Assay for Inhibitors of Hepatitis C Virus (HCV). Huh7.5.1 HCVcc-Cre infection, luciferase reporter, 44 h. Potency, µM (titrated, usually from 41.8 µM), for inactives: at the highest dose activity change, negative = inhibition, usual class: inhibitors. 3.4% of 340,000 active. AID 651820, 2012; also: potency is read from the fitted curve at half-maximal effect
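A cell-based infection assay in which seeded cells (1,000 per well) receive test compound after 4 h, are inoculated with HCVcc-Cre at approximately 0.5 moi, and are incubated 44 h before luminescence detection.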
* = called active by the depositor; ? = inconclusive; / = no result shown; [ ] = remark or other dose. Hits are enriched below; roughly 8.3% of the tested compounds scored in any of these assays. Unless noted, calls follow the shape of the dose curve; as a rule, active = well fitted curve in the direction sought with a large enough effect; inconclusive = small, poorly fitted or top-dose-only effect, or another doubt; inactive = no such curve, though single readings can be large; an effect the other way counts as inactive or inconclusive. % is scaled to controls: 0 for no effect and ±100 for the full control effect.

SMILES	HCMV inh	LASV entry inh	Giardia FBPA inh	MARV entry inh	FMDV inh	HCV inhibitor
CCOC(=O)c1c(C)[nH]c(C)c1S(=O)(=O)N1CCCC(C(=O)N2CCN(c3cccc(C)c3C)CC2)C1 (stereo unspecified)	13.0	11.2µM*	/	/	0.8%	/
CC12CCC3C(CCC4CC(O)CCC43C)C1CC=C2c1ccccc1 (stereo unspecified)	/	/	-0.1%	/	-12.2%	/
O=C(COC(=O)c1cc([N+](=O)[O-])ccc1N1CCOCC1)c1ccc(F)cc1	5.7	/	/	/	-8.1%	?
CCc1ccccc1NC(=O)Nc1ccc2snnc2c1	-70.4*	?	/	9.0%[46.1 µM]	-1.2%	/
CC(C)C(=O)N[C@@H]1c2ccccc2CC[C@@H]1OCc1ccccc1	-82.2*	/	/	/	0.0%	1.8%
COc1ccc(N2CCCC2)c(NC(=O)c2ccc(Br)o2)c1	?	-6.3%	-2.6%	1.6%[46.1 µM]	?	?
COC(=O)c1cccc(N2C(=O)C[C@](Sc3ccc(OC)cc3)(C(=O)N3CCN(c4ncccn4)CC3)[C@H]2c2ccc(OC)cc2)c1	-25.0	/	/	/	/	/
CN(C)S(=O)(=O)N1CCCC(C(=O)c2ccc(-c3ccccc3)c(F)c2)C1 (stereo unspecified)	-39.8	?	0.9%	?	-29.9%	22.4µM*
CCSc1nnc(NC(=O)CSc2nncc(=O)n2N)s1	24.7	24.7%[46.1 µM]	-26.4%	-11.8%[46.1 µM]	-16.0%	19.3%
CCCC1O[C@@H]2C[C@H]3[C@@H]4CCC5=CC(=O)C=C[C@]5(C)[C@H]4[C@@H](O)C[C@]3(C)[C@]2(C(=O)CO)O1 (stereo partly specified)	37.7	?	-8.2%	9.2µM*	-8.3%	1.0%[8.37 µM]
O=C(O[C@H]1CC[C@@]23CCCN2C(=O)CCC[C@H]3C1)c1ccc(Br)cc1	-23.0	/	/	/	/	/
CCOc1ccc(-c2nc(CNC(=O)Nc3ccccc3)c(C)o2)cc1	23.9	2.2%[46.1 µM]	/	/	0.0%	/
CC(=O)Nc1ccc(S(=O)(=O)Nc2ccc3c(c2)OCCO3)cc1Cl	-87.7*	-13.5%[46.1 µM]	13.3%	-28.7%[46.1 µM]	-16.0%	?
CC(=O)Nc1cc(-c2ccc(C(=O)NC3CC3)cc2)cn2c(-c3cccc(C(F)(F)F)c3)cnc12	-27.4	/	/	/	25.1µM*	/
C=CCn1c(O)c(C(CC)=Nc2ccc3c(c2)CCC3)c(=O)[nH]c1=O	49.8	0.891µM*	-1.2%	9.4%	?	18.9%
Cc1cc(Cl)ccc1NC(=O)CSc1nnc(Cc2cccs2)n1Cc1ccco1	-6.3	0.8%	5.1%	?	-23.2%	?
Cc1ccnc(NC(=O)c2cccc(S(=O)(=O)N3CCN(c4ccc(F)cc4)CC3)c2)c1	-23.7	1.0%[46.1 µM]	/	?	-18.6%	10µM*
COC(=O)c1c(NC(=O)Cc2ccccc2)sc2c1CC(C)(C)NC2(C)C	-16.3	/	-15.1%	/	-19.1%	-27.7%
CCCC1=Nc2cc(C(=O)NC3CCC(C)CC3)ccc2Sc2ccccc21 (stereo unspecified)	-76.9*	?	/	?	4.8%	/
CCCc1nc2ccc(NC(=O)c3ccccc3OC)cn2n1	-13.2	/	/	/	/	/
CC(C)Oc1cccc(C(=O)C2CCCN(Cc3ccc(Oc4ncccn4)cc3)C2)c1 (stereo unspecified)	?	-24.6%	-0.6%	?	?	?
C=C1C(=O)O[C@@H]2C3OC3(C)CC/C=C(\C)CC[C@@H]12 (stereo partly specified)	/	/	3.2%	/	/	/
Clc1cccc(C[n+]2cc(-c3ccccc3)n3c2CCC3)c1	-70.0*	2.8%	1.7%	?	-5.2%	8.3%
COc1ccc(S(=O)(=O)N(CC(=O)NCC2CCCO2)Cc2ccccc2)cc1C (stereo unspecified)	-90.2*	?	2.0%	20.0%[46.1 µM]	1.0%	-1.5%
CCOC(=O)Cc1nnc(Nc2ccc(C)cc2C)c2ccccc12	-60.0*	-16.0%	5.5%	4.8%	?	2.8%
COc1ccc(NC(=O)c2cc(OCCCN(C)C)nn2Cc2ccccc2)cc1	/	/	-1.9%	/	-7.9%	/
COc1cc2c(cc1NC(=O)CSc1nnc(Cc3cccs3)n1C)oc1ccccc12	21.5	4.1%	-1.1%	-29.6%	-7.4%	10µM*
